# PMC7862700, “An all-to-all approach to the identification of sequence-specific readers for epigenetic DNA modifications on cytosine”
# Key:
# Assay in all cases: DAPPL (digital affinity profiling via proximity ligation, sequencing); 10 mM Tris-HCl pH 7.5, 50 mM NaCl, 1 mM DTT, 4% glycerol, room temperature, 30 min; GST-TFs on glutathione beads, 16-mer random dsDNA library, 0.1% formaldehyde crosslink after washing; high values mean tight binding
# FEV = biological target: T1, FEV (Homo sapiens, UniProt Q99581 1-238); details: protein: recombinant; tags: N-terminal GST; dsDNA, one strand shown
# T1 sequence: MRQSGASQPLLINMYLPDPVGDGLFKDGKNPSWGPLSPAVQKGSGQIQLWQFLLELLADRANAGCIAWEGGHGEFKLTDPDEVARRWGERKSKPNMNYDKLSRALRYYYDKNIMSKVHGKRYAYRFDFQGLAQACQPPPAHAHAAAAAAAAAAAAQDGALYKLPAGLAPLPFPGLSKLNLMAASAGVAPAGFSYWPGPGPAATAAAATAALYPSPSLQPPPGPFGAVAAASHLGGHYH
# Method in brief: (§1)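 In yeast, human transcription factors were expressed with a GST fusion, then pulled down on glutathione beads and given DNA barcodes. Pooled with a tag-only sample, they were exposed to 200 nmole of a 16-mer random double-stranded DNA library (Tris/NaCl/DTT/glycerol buffer, room temperature, 30 min), washed, crosslinked with 0.1% formaldehyde, proximity-ligated using BsaI/T4 ligase for 1 h at 37 °C, PCR-amplified and read on an Illumina NextSeq500. Each hexamer's frequency of reads for a factor, divided by the matching frequency for the tag-only sample, gives the binding signal.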
# ETV5 = ETV5 (Homo sapiens, UniProt P41161 1-510); details: protein: recombinant; tags: N-terminal GST; dsDNA, one strand shown
# Method in brief: as §1
# HSF1 = HSF1 (Homo sapiens, UniProt Q00613 1-529); details: protein: recombinant; tags: N-terminal GST; chain copies: 3; dsDNA, one strand shown
# Method in brief: as §1
# SPIC = biological target: T2, SPIC (Homo sapiens, UniProt Q8N5J4 1-248); details: protein: recombinant; tags: N-terminal GST; dsDNA, one strand shown
# T2 sequence: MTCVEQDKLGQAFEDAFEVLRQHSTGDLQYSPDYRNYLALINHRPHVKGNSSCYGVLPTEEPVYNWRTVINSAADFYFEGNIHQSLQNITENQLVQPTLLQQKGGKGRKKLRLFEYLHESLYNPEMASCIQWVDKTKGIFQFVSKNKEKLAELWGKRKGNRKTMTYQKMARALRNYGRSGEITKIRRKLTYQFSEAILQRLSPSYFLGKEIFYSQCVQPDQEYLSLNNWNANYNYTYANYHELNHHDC
# Method in brief: as §1
# ELF4 = ELF4 (Homo sapiens, UniProt Q99607 1-663); details: protein: recombinant; tags: N-terminal GST; dsDNA, one strand shown
# Method in brief: as §1
# ELK4 = biological target: T3, ELK4 (Homo sapiens, UniProt P28324-2 1-405); details: protein: recombinant; tags: N-terminal GST; dsDNA, one strand shown
# T3 sequence: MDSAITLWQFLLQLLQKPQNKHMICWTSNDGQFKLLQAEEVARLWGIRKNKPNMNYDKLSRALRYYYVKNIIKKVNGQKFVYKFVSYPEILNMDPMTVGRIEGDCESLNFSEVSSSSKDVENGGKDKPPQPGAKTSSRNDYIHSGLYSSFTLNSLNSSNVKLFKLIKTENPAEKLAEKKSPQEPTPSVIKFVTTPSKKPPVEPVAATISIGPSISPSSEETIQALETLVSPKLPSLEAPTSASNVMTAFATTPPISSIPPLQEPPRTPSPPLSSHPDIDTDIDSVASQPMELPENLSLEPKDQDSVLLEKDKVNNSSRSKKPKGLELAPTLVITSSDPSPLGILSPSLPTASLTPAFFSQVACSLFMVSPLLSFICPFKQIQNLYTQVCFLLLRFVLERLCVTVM
# Method in brief: as §1
# ETV2 = biological target: T4, ETV2 (Homo sapiens, UniProt O00321 1-342); details: protein: recombinant; tags: N-terminal GST; dsDNA, one strand shown
# T4 sequence: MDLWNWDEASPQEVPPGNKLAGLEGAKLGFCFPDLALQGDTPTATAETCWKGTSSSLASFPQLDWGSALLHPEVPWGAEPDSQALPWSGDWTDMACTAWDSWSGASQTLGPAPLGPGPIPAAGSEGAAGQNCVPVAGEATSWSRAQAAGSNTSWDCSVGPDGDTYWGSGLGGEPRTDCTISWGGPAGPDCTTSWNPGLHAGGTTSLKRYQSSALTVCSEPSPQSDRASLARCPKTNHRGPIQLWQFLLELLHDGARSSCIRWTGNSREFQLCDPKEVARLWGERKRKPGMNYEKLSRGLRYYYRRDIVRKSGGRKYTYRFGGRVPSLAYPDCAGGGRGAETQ
# Method in brief: as §1
# ELF3 = biological target: T5, ELF3 (Homo sapiens, UniProt P78545 1-371); details: protein: recombinant; tags: N-terminal GST; dsDNA, one strand shown
# T5 sequence: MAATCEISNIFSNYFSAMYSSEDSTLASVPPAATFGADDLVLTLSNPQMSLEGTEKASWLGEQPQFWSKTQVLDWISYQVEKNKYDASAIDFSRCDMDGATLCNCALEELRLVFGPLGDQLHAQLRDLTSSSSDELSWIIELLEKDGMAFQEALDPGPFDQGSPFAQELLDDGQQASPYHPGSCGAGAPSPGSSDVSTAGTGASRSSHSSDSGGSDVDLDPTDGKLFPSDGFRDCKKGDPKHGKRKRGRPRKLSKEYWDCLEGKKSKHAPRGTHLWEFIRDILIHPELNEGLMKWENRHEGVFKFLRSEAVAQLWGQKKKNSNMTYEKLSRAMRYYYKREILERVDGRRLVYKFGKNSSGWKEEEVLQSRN
# Method in brief: as §1
# ETV1 = ETV1 (Homo sapiens, UniProt P50549 1-477); details: protein: recombinant; tags: N-terminal GST; dsDNA, one strand shown
# Method in brief: as §1
# ERF = biological target: T6, ERF (Homo sapiens, UniProt P50548 1-548); details: protein: recombinant; tags: N-terminal GST; dsDNA, one strand shown
# T6 sequence: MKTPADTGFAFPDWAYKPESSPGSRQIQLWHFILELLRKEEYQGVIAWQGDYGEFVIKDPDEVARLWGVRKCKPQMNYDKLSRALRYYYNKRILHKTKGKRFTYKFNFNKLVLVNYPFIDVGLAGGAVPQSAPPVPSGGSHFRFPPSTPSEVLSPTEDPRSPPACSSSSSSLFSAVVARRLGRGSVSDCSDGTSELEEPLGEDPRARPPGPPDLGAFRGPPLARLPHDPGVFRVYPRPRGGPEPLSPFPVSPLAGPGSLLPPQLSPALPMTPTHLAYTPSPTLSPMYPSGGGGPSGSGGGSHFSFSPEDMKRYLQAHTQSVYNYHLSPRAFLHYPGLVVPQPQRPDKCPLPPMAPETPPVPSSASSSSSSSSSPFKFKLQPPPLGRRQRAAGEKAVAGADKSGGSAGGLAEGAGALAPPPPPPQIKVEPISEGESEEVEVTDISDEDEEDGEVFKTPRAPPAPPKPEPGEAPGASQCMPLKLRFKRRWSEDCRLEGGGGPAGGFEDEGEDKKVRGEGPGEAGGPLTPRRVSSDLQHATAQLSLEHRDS
# Method in brief: as §1
# ETV3L = biological target: T7, ETV3L (Homo sapiens, UniProt Q6ZN32 1-361); details: protein: recombinant; tags: N-terminal GST; dsDNA, one strand shown
# T7 sequence: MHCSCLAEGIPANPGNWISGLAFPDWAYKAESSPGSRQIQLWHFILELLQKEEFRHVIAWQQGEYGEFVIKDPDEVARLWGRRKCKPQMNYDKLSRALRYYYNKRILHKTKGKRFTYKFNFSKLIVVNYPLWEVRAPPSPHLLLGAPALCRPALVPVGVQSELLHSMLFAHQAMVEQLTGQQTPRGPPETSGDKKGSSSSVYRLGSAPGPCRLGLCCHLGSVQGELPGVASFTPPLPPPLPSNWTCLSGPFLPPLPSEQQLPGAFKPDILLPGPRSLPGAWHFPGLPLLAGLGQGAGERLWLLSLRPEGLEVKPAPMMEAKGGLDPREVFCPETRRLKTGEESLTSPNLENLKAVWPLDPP
# Method in brief: as §1
# ETS2 = biological target: T8, ETS2 (Homo sapiens, UniProt P15036 1-469); details: protein: recombinant; tags: N-terminal GST; dsDNA, one strand shown
# T8 sequence: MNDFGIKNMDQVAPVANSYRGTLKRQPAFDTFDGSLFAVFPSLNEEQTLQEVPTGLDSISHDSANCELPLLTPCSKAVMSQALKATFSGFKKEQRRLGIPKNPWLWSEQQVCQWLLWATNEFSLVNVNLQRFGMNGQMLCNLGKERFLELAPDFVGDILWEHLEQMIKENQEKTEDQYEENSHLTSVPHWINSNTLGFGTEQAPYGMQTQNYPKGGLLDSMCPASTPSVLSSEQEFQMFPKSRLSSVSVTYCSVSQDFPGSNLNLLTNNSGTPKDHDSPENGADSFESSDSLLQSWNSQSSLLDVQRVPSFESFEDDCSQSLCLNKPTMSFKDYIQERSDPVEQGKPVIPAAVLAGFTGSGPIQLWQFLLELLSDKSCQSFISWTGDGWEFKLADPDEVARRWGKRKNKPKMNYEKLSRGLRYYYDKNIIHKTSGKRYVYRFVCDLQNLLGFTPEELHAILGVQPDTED
# Method in brief: as §1
# SPDEF = biological target: T9, SPDEF (Homo sapiens, UniProt O95238 1-335); details: protein: recombinant; tags: N-terminal GST; dsDNA, one strand shown
# T9 sequence: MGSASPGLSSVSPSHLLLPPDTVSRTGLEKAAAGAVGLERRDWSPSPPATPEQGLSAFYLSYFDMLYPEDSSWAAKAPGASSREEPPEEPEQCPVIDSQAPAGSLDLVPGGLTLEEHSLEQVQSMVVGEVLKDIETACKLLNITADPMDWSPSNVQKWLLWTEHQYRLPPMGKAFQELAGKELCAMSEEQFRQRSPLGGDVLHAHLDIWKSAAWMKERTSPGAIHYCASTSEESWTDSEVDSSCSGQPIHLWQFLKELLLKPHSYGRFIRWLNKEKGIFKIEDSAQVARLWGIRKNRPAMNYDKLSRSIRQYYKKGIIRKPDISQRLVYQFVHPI
# Method in brief: as §1
# ETV7 = biological target: T10, ETV7 (Homo sapiens, UniProt Q9Y603 1-341); details: protein: recombinant; tags: N-terminal GST; dsDNA, one strand shown
# T10 sequence: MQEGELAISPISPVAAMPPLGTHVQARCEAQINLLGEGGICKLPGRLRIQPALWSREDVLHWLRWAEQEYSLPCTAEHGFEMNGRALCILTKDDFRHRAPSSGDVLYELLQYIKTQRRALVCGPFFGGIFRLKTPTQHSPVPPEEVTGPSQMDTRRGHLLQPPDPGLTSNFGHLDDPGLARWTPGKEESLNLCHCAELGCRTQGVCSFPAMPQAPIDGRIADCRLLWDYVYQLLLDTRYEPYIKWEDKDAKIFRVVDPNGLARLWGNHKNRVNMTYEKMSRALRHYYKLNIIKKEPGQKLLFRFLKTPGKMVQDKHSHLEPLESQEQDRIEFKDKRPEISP
# Method in brief: as §1
# ELF5 = biological target: T11, ELF5 (Homo sapiens, UniProt Q9UKW6-2 1-255); details: protein: recombinant; tags: N-terminal GST; dsDNA, one strand shown
# T11 sequence: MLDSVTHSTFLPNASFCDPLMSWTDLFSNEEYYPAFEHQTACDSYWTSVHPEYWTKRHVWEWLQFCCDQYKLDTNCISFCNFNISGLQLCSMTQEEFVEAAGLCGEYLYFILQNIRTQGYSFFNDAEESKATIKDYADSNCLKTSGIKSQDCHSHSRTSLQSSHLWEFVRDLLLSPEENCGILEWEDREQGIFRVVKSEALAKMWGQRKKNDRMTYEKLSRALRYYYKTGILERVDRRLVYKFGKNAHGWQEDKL
# Method in brief: as §1
# ETV3 = biological target: T12, ETV3 (Homo sapiens, UniProt P41162-2 1-143); details: protein: recombinant; tags: N-terminal GST; dsDNA, one strand shown
# T12 sequence: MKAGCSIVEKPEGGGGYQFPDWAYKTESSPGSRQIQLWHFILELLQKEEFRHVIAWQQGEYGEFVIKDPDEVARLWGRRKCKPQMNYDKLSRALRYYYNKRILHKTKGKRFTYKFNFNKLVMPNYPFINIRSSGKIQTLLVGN
# Method in brief: as §1
# ETV6 = ETV6 (Homo sapiens, UniProt P41212 1-452); details: protein: recombinant; tags: N-terminal GST; dsDNA, one strand shown
# Method in brief: as §1
# Sequence of ELF4 (Q99607 whole entry): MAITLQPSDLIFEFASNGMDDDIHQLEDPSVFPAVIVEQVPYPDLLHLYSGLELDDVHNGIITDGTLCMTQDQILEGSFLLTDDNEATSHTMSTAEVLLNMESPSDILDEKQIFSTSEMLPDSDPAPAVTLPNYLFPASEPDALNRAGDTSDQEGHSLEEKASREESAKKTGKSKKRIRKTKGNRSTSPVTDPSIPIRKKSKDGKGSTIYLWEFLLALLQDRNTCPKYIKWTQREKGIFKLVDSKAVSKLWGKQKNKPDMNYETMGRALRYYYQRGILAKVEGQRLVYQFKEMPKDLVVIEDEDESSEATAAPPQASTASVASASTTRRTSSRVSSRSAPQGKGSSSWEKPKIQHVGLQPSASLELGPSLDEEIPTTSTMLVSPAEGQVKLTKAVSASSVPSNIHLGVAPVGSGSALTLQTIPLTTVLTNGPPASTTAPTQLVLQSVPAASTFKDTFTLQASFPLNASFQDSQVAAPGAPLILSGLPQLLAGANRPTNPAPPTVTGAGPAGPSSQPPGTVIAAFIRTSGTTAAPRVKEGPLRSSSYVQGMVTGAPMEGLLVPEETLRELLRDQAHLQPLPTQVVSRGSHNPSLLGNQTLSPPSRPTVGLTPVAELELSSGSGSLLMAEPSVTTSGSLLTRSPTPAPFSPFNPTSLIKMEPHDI
# Sequence of ETV6 (P41212 whole entry): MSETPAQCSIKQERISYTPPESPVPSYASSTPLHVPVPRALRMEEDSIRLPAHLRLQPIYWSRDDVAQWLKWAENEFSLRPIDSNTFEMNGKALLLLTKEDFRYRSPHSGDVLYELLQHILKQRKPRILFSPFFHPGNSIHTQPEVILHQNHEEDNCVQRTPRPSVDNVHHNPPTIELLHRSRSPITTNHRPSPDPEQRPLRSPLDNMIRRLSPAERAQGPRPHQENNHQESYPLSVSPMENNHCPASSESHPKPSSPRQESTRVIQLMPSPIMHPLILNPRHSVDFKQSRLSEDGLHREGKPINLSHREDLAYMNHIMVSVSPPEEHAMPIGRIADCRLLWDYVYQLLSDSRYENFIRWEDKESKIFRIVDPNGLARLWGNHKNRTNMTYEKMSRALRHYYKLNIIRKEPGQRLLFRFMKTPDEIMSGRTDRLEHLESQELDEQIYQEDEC
# Sequence of HSF1 (Q00613 whole entry): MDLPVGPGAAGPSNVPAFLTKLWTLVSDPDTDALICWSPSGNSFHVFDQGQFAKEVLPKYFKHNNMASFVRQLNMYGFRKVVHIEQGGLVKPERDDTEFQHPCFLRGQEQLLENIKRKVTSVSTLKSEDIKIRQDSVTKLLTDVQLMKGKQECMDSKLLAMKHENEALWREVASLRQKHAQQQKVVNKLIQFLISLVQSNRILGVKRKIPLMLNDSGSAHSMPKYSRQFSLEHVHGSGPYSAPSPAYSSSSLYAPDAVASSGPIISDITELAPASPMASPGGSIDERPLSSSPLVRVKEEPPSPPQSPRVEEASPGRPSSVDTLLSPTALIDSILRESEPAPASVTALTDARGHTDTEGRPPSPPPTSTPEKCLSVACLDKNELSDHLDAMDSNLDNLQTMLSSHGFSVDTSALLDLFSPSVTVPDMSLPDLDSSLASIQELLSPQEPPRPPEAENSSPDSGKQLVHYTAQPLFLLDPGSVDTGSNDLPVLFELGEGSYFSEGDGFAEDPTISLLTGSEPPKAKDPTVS
# Sequence of ETV1 (P50549 whole entry): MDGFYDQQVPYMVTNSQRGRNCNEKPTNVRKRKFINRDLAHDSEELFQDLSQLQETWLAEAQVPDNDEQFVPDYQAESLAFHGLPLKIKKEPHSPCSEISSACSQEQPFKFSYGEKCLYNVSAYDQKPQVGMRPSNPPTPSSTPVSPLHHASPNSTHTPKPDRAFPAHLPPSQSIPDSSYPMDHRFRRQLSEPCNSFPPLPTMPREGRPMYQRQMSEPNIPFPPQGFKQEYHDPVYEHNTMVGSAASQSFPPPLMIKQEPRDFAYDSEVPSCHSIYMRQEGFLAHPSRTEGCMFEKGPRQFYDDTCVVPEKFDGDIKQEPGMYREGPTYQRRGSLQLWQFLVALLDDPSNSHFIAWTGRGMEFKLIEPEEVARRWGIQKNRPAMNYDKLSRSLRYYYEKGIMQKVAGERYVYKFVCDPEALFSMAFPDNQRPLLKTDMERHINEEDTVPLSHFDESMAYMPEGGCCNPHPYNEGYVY
# Sequence of ETV5 (P41161 whole entry): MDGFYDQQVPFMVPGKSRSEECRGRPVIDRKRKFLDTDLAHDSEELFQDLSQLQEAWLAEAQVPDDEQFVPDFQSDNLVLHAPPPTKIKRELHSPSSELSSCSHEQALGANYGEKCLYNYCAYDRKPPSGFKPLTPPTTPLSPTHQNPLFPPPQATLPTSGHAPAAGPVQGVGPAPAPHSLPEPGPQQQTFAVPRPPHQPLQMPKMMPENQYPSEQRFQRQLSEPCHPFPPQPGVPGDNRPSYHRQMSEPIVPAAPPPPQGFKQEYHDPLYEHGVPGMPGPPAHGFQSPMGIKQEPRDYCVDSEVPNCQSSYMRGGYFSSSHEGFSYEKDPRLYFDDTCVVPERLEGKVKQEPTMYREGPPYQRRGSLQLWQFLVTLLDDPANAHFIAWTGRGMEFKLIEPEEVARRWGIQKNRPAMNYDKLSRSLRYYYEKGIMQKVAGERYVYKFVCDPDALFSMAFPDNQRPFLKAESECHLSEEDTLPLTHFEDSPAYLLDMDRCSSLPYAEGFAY
sequence,measurement,setting,value
CGATAC,binding signal,FEV,"1.14 fold enrichment (6-mer frequency, TF over GST control)"
same,binding signal,ETV5,"1.13 fold enrichment (6-mer frequency, TF over GST control)"
same,binding signal,HSF1,"1.01 fold enrichment (6-mer frequency, TF over GST control)"
same,binding signal,SPIC,"1.34 fold enrichment (6-mer frequency, TF over GST control)"
same,binding signal,ELF4,"1.25 fold enrichment (6-mer frequency, TF over GST control)"
same,binding signal,ELK4,"1.15 fold enrichment (6-mer frequency, TF over GST control)"
same,binding signal,ETV2,"1.18 fold enrichment (6-mer frequency, TF over GST control)"
same,binding signal,ELF3,"1.14 fold enrichment (6-mer frequency, TF over GST control)"
same,binding signal,ETV1,"1.13 fold enrichment (6-mer frequency, TF over GST control)"
same,binding signal,ERF,"1.2 fold enrichment (6-mer frequency, TF over GST control)"
same,binding signal,ETV3L,"1.18 fold enrichment (6-mer frequency, TF over GST control)"
same,binding signal,ETS2,"1.19 fold enrichment (6-mer frequency, TF over GST control)"
same,binding signal,SPDEF,"1.29 fold enrichment (6-mer frequency, TF over GST control)"
same,binding signal,ETV7,"1.02 fold enrichment (6-mer frequency, TF over GST control)"
same,binding signal,ELF5,"1.1 fold enrichment (6-mer frequency, TF over GST control)"
same,binding signal,ETV3,"1.15 fold enrichment (6-mer frequency, TF over GST control)"
same,binding signal,ETV6,"1.09 fold enrichment (6-mer frequency, TF over GST control)"
